# Screening results: PubChem BioAssay, National Center for Advancing Translational Sciences (NCATS)
# IL-1B inflam inh – inflammasome signaling inhibition, IL-1 beta readout; THP-1 LPS/ATP IL-1B secretion, AlphaLISA, 16 h; stronger effect = lower value; activity change, % at 57.5 µM; 360,000 compounds, 4.7% hits; AID 743279; in the data active means activity change below about -50%; inconclusive means mostly about -30% to -49%
#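 THP-1 cells pretreated 1 hr with compounds (up to 57.5 uM final), then stimulated with LPS (250 ng/mL final) plus ATP (1.25 mM final); secreted IL-1B measured by AlphaLISA after 16 hr, decreased signal indicating inhibition.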
# DT40 TDP1 CPT – DT40-hTDP1 cell growth loss with CPT; Potency, µM (doses to about 46.2 µM), inactives show at the highest dose activity change, negative = growth inhibition, most hits filed as inhibitors; AID 686979; 420,000 compounds, 12% hits; chicken DT40 Tdp1-/-;hTDP1 cells + 20 nM CPT, ATP luminescence, 48 h; further: potency means the concentration at half of the fitted maximal effect; nearly all actives have a fitted effect of over 55% in size
#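 Cell growth measured by CellTiter-Glo luminescence after a minimum 48 h, 37 C compound exposure with 20 nM CPT in Tdp1-knockout DT40 cells stably expressing hTDP1, seeded 400/well; qHTS titration format.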
# DT40 TDP1 no CPT – qHTS for Inhibitors of human tyrosyl-DNA phosphodiesterase 1 (TDP1): qHTS in cells in absence of CPT. 420,000 compounds, 15% hits. Potency, µM (series often up to 46.2 µM), inactives show top-dose activity change, negative = growth inhibition, actives largely listed as inhibitors. DT40 Tdp1-/- hTDP1 cells, no CPT, ATP luminescence, 48 h; further: potency means the concentration at half of the fitted maximal effect; nearly all actives have a fitted effect of over 55% in size
#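 Cells were dispensed at 400 per well, compounds added by pin tool, plates incubated ≥48 hr at 37 °C, then CellTiter-Glo added for 30 min at room temperature before luminescence reading. Line: DT40 Tdp1-/- complemented with hTDP1; camptothecin omitted.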
# HT1080NT lethal – kills 2HG-producing HT-1080-NT fibrosarcoma cells; HT-1080-NT fibrosarcoma viability, CellTiter-Glo ATP luminescence, 48 h; Potency, µM (series often up to 46.1 µM), for the others: top-dose activity, negative = less viability, most hits filed as cytotoxic; 360,000 compounds, 1.6% hits; AID 686970;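 further: NT is the 2HG producing partner of a matched IDH1 knockdown line; potency means the concentration at half of the fitted maximal effect; 0% = DMSO-treated cells and -100% = media-only wells without cells; nearly all actives have a fitted effect of over 55% in size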
#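 HT-1080-NT fibrosarcoma cells (2HG-overproducing), 750 cells/well in RPMI with 5% FBS, dosed after 2 h and incubated 48 h at 37C. CellTiter-Glo luminescence normalized to DMSO and no-cell wells; concentration-response curves fitted and classed.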
# HT1080 IDH1KD tx – toxicity to HT-1080 IDH1 knockdown cells (counter line) | Potency, µM (titrated, usually from 46.1 µM), for inactives: top-dose activity, negative = toxicity, actives largely listed as cytotoxic | 360,000 compounds, 2% hits | HT-1080 IDH1 knockdown viability, ATP luminescence, 48 h;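 further: potency means the concentration at half of the fitted maximal effect; 0% = DMSO wells and -100% = cell-free medium wells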
#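 Cytotoxicity counter-line: IDH1KD HT-1080, 48 h, CellTiter-Glo. Curves classed by r2, magnitude and activity.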
# Numbers without * were called inactive; u = inconclusive; x = no result shown; ! = a repeat was not active; [ ] = remark or other dose. Most compounds without a hit are left out; they make up all but 19% or so of the library. Unless noted, the call rests on the fitted dose curve; in most records, active means well fitted curve in the direction sought with a large enough effect; inconclusive means small, poorly fitted or top-dose-only effect, or another doubt; inactive means no such curve, though single readings can be large; an effect the other way counts as inactive or inconclusive. Unless noted, on the % scale 0 is the no-effect control and ±100 the full control effect.
SMILES,IL-1B inflam inh,DT40 TDP1 CPT,DT40 TDP1 no CPT,HT1080NT lethal,HT1080 IDH1KD tx
Cc1ccc(NS(=O)(=O)c2cc3c4c(cccc4c2)C(=O)NC3=O)cc1,14,u,9.2µM*,u,u
CC(C)(C)n1ncc2c(=O)n(CC(=O)NCc3ccccc3)cnc21,27,8.2µM*,6.5µM*,16µM*,16µM*
O=C(CCNS(=O)(=O)c1ccccc1)NNC(=O)C1COc2ccccc2O1 (stereo unspecified),6,12%,-4%,5%,6%
CCCCNc1ccc(C(=O)OCCN(C)C)cc1,31,13µM*!,u,6%,0%
COc1ccc(NC(=O)N(C)C[C@@H]2Oc3cc(C#CCN(C)C)ccc3S(=O)(=O)N([C@H](C)CO)C[C@H]2C)cc1,11,11%,-10%,6%,-2%
CC(C)C[C@H]1CNC(=S)N1CC1CCCN1C[C@H](Cc1ccc(O)cc1)N1C[C@H](Cc2ccccc2)N(CC2CCCCCC2)C1=S (stereo partly specified),-28,u,21µM*,0%,-7%
Cn1cc(SCC(=O)N2CCN(c3ccccc3)CC2)c2ccccc21,-2,21µM*,u,-10%,0%
CCN(CC)S(=O)(=O)c1ccc(O)c(C(=O)OCC(=O)NC23CC4CC(CC(C4)C2)C3)c1,-6,-3%,-22%,1%,8%
CSc1nc(N2CCOCC2)c2c3c(sc2n1)CCCC3,-4,u,13µM*,-11%,-8%[9.24 µM]
CC(C)Cc1ccc(C(C)CC2=CCC(CN(C)C)C2=O)cc1 (stereo unspecified),0,4.6µM*,4.6µM*,u,u
COc1ccc(-c2cc(C(=O)Oc3ccccc3)c3cc(C)ccc3n2)cc1,x,u,5.2µM*,x,x
COc1ccccc1CNC(=O)c1oc2ccccc2c1C,-13,-29%,-12%,11%,3%
CCOc1ccc(C(C)=O)cc1CSc1nnc(-c2cccs2)n1CC1CCCO1 (stereo unspecified),u,u,18µM*,4%,2%
CCN(CC)C(=O)C1CCCN(c2ccc([N+](=O)[O-])cc2/C=N/NC(=O)c2ccccc2)C1 (stereo unspecified),-13,-12%,u,8%,7%
O=C(/C=C/c1cc[n+](CC(=O)c2ccc3cccc4c3c2CC4)cc1)c1ccc2cccc3c2c1CC3,-8,u,u,-25%,-25%
O=c1cc(-c2cc3ccccc3oc2=O)c2ccc(O)cc2o1,x,2%[9.04 µM],u,x,x
COC(=O)c1ccccc1OCCCOc1ccc(C=O)cc1OC,13,u,u,-8%,-1%
O=C(CNC(=O)c1ccc2c(c1)OCO2)N/N=C/c1cc(Br)ccc1O,115,8.2µM*,8.2µM*,u,12µM*
COc1ccccc1C(=O)NCc1nnnn1-c1ccc(C)c(C)c1,x,5%,-10%,x,x
CCN(Cc1ccccc1)C(=O)c1nn(-c2ccc(OC)cc2)c(=O)c2c1c1ccccc1n2C,0,12µM*,23µM*,-3%,2%
CCOC(=O)c1ccc(NC2(c3ccccc3)C(=O)c3ccccc3C2=O)cc1,x,-21%,-6%,x,x
Cc1cnc(CNc2nc(-c3ccoc3)nc3ccccc23)cn1,x,13%,u,x,x
CC(C)OCCCn1c(SCC(N)=O)nc2c(sc3ccccc32)c1=O,x,21µM*,u,x,x
N#CCn1cc(/C=N/NC(=O)c2cc3c(ccc4ccccc43)o2)c2ccccc21,-4,21µM*,12µM*,u,9.2µM*
Cc1cc2c(n1-c1ccc(C(=O)NCc3ccc(OC(C)C)cc3)cc1)CCCC2,x,26µM*,16µM*,x,x
SMILES,IL-1B inflam inh,DT40 TDP1 CPT,DT40 TDP1 no CPT,HT1080NT lethal,HT1080 IDH1KD tx
Cc1ccc(NC(=O)c2c(C)oc3ncnc(N4CCCCC4)c23)cc1Cl,x,16µM*,16µM*,x,x
Cc1ccc(C(=O)OC/C(O)=C(\C#N)c2nc3ccccc3[nH]2)cc1S(=O)(=O)N1CCOCC1,0,5.8µM*,7.3µM*,-3%,-11%
CC(C)CCn1c(CN2CCN(C(=O)c3ccco3)CC2)nc2c1c(=O)n(C)c(=O)n2C,4,1%,u,-12%,-1%
CC(C)(C)n1cn[nH]c1=S,21,4%,-6%,13%,6%
CCOc1cccc(-c2c(C(=O)N/N=C/c3ccc(Br)cc3)nnn2-c2nonc2N)c1,-9,-18%,u,11%,-7%
Cc1c(C(=O)OC2CCC(C)CC2)[nH]c2c1C(=O)CC(c1ccc(N(C)C)cc1)C2 (stereo unspecified),x,-19%,-16%,x,x
O=C(c1ccco1)N1CCN(C(=O)c2ccccc2OCc2ccc(Cl)cc2)CC1,-16,u,u,-4%,1%
O=C(CCN1C(=O)/C(=C/c2ccc(F)cc2)SC1=S)Nc1cc([N+](=O)[O-])ccc1O,0,u,u,-2%,-7%
CC(=O)Nc1cc(C(=O)NCc2ccc(C)cc2)ccc1S(=O)(=O)c1ccc(Cl)cc1,x,u,16µM*,x,x
CC(=O)c1ccc(N2CCN(C(=O)c3ccc(Br)cc3)CC2)c(F)c1,-3,9.2µM*,13µM*,-7%,-3%
CN1CCCN(S(=O)(=O)c2ccc(O)c(C(=O)O)c2)CC1,6,24%,1%,5%,1%
COc1cc(O)c(C(CCN2CCCCC2)c2ccc(N(C)C)cc2)c(OC)c1 (stereo unspecified),u,16µM*,6.5µM*,-3%,-2%
COc1ccc(C(C(=O)Nc2ccc3c(c2)OCCO3)n2c(=O)c(-c3cc4ccccc4[nH]3)nc3ccccc32)cc1 (stereo unspecified),-13,u,u,-9%,-10%
CC(Oc1ccccc1)C(=O)Nc1nnc(S(=O)(=O)N(C)c2ccccc2)s1 (stereo unspecified),25,u,u,-5%,-25%
C#CC(c1ccccc1)(c1ccccc1)n1ccnc1,-16,u,23µM*,3%,-9%
CCc1ccc(OCC(=O)N/N=C/c2cc([N+](=O)[O-])ccc2N2CCOCC2)cc1,-16,u,u,-11%,-8%
COc1ccc(N2CCN(C(=O)c3cn(C4CCCCC4)c(=O)c4c3c3ccccc3n4C)CC2)cc1,x,23µM*,21µM*,x,x
Cc1cc(Cl)c(OCCOCCN2CCC(C)CC2)c(Br)c1,-57*,23µM*,16µM*,-3%,-1%
CCOc1ccc(C(=O)Nc2cccc3ncccc23)cc1Cl,8,23µM*,u,10%,-12%
CCOC(=O)Nc1nc2ccc(Cn3cccc3)cc2[nH]1,29,0.82µM*,0.58µM*,3.3µM*,u
O=C(NC1CCCC1)C(c1cccs1)N(CC1CCCO1)C(=O)Cc1cccs1 (stereo unspecified),6,u,21µM*,0%,4%
Cc1cc2nc3c(=O)n(C4CCCCC4)c(=O)[nH]c3nc2cc1N,16,18%,-10%,u,u
C=CCNc1nnc(Cc2ccc(F)cc2)c(=O)[nH]1,-11,-14%,15%,0%,5%
CC(C)(C)OC(=O)N1CCN(c2ccc(NC(=O)Cn3nnc(-c4ccccc4)n3)cc2)CC1,-9,u,23µM*,-16%,-12%
